Cell viability data for nine compounds are collected here from the supplement of paper PMC6522484.

The structures appear in SMILES notation. ± gives the standard deviation of the averaged measurements.

This assay has as its system HCT116. Nature of the assay: cell viability (CellTiter-Glo) relative to plate median (fraction of plate median); higher = more viable cells. The note with it: 5 µM; treatment time 24 h; reporter: TCF4/Wnt. The essentials: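 Colorectal cancer cells stably transduced with lentiviral TCF/Wnt firefly luciferase reporters were seeded in 384-well plates and dosed 24 h later with library compounds at a final 5 µM for 24 h. Firefly luciferase or CellTiterGlo luminescence was then read on a Tecan F500 from parallel plates. Signals were normalised per well to the plate median without log transformation, additively in webcellHTS2, and averaged over two independent replicates.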
(In general: Cellular ATP, detected with luciferase, serves as a proxy for viable cell number.)
`CC1(C)OC(=O)NC1=O`: the cell viability was 0.9705 ± 0.0064.

As for `S=P(N1CC1)(N1CC1)N1CC1`, the cell viability was 0.928 ± 0.017.

For `CN[C@@H]1[C@H](O)[C@H](NC)[C@H]2O[C@@]3(O)C(=O)C[C@@H](C)O[C@H]3O[C@@H]2[C@H]1O`, the cell viability turned out to be 1.004 ± 0.0085.

Take `COc1ccc(CN(CCN(C)C)c2ncccn2)cc1`: the cell viability worked out at 0.969 ± 0.086.

The compound `NC(=O)c1cc[n+](CC2=C(C(=O)O)N3C(=O)[C@@H](NC(=O)[C@@H](c4ccccc4)S(=O)(=O)[O-])[C@H]3SC2)cc1` yielded a cell viability of 0.983 ± 0.067.

The compound `CC1(C)S[C@@H]2[C@H](NC(=O)[C@H](NC(=O)N3CCNC3=O)c3ccccc3)C(=O)N2[C@H]1C(=O)O` yielded a cell viability of 0.988 ± 0.0042.

On to `COc1ccccc1OCC(O)CN1CCN(CC(=O)Nc2c(C)cccc2C)CC1` (centres undefined), for which the cell viability was 0.927 ± 0.018.

In turn, `COc1c2ccoc2nc2c(OC)c(OCC(O)C(C)(C)O)ccc12` (centres undefined) returned a cell viability of 1 ± 0.014.

In the case of `Cc1c(NC(C)C)c(=O)n(-c2ccccc2)n1C`, the cell viability amounted to 1.05 ± 0.15.
